Test results from PubChem BioAssay.
Calls of active or inactive are those of the source.

How the values were obtained:
[1] = optical density shifts of acrAB sulA E. coli – strain DRC41, OD650, 48 h, E. coli filamentation inducer project, primary screen (AID 1152); settings: higher = more signal, called active from +8 up or from −8 down;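 note: E. coli MC1000 strain DRC41 lacking acrAB efflux pump and sulA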
[2] = probe aLefty1 binding on compound microarray – biochemical, small-molecule microarray, 635/667 nm fluorescence, primary screen (AID 1153); settings: higher = more signal;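 note: score merges spot fluorescence with signal-to-noise ratio from the scanned slide images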
[3] = plasmodial surface anion channel blockers, osmotic lysis – cell-based, P. falciparum Indochina, OD700, 1 h, primary screen (AID 1154); settings: P. falciparum Indochina infected RBC osmotic lysis, higher = more signal, called active from +8 up or from −8 down
[4] = plasmodial surface anion channel blockers, osmotic lysis – cell-based, P. falciparum Indochina, OD700, 2 h, primary screen (AID 1155);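 note: lysis reports solute entry through the parasite surface anion channel PSAC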; settings: P. falciparum Indochina infected erythrocytes, higher = more signal, called active from +8 up or from −8 down
[5] = changes in parasitized red cell lysis, either direction – P. falciparum Indochina, OD700, 3 h, PSAC antagonist project, primary screen (AID 1156); settings: P. falciparum-infected erythrocytes, osmotic lysis, higher = more signal, called active from +8 up or from −8 down
[6] = plasmodial surface anion channel blockers, osmotic lysis – cell-based, P. falciparum Indochina, OD700, 18 h, primary screen (AID 1157); settings: P. falciparum Indochina infected erythrocytes, osmotic lysis OD700, 18 h; higher = more signal, called active from +8 up or from −8 down
[7] = S6 kinase pathway phospho-S6 level changes – cell-based, A549, cytoblot, luminescence, serum-stimulated, primary screen (AID 1158); settings: 5 h, higher = more signal;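 note: serum-stimulated A549 lung adenocarcinoma cells; signal is phosphorylated S6 detected by cytoblot immunostaining with HRP secondary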
[8] = molecular target: NADPH oxidase 2 (Homo sapiens) (UniProt P04839); assay: compounds shifting NOX2 Amplex Red fluorescence – cell-based, HEK293-NOX2, PMA-stimulated, NOX inhibitor project, primary screen (AID 1159); settings: 45 min, higher = more signal, called active from +8 up or from −8 down; note: test concentration not given here
[9] = molecular target: NADPH oxidase 4 (Homo sapiens) (UniProt Q9NPH5); assay: compounds shifting NOX4 Amplex Red fluorescence – cell-based, HEK293-NOX4, tetracycline-induced, NOX inhibitor project, primary screen (AID 1160); settings: HEK293-NOX4, Amplex Red H2O2 fluorescence, 45 min; higher = more signal, called active from +8 up or from −8 down
[10] = molecular target: NADPH oxidase 5 (Homo sapiens) (UniProt Q96PH1); assay: compounds shifting NOX5 Amplex Red fluorescence – cell-based, HEK293-NOX5, NOX inhibitor project, primary screen (AID 1161); settings: HEK293-NOX5, ionomycin, 45 min, higher = more signal
[11] = compound effects on lung adenocarcinoma cell viability – A549, calcein-AM fluorescence, 48 h, basal, profiling panel (AID 1162); settings: higher = more signal; note: test concentration not given here
[12] = compound effects on differentiated 3T3-L1 adipocyte viability – cell-based, 3T3-L1 adipocytes, calcein-AM fluorescence, 48 h, basal, profiling panel (AID 1163); settings: 3T3-L1 adipocytes viability, higher = more signal; note: test concentration not given here
[13] = compound effects on hepatocellular carcinoma cell viability – HepG2, calcein-AM fluorescence, 48 h, basal, profiling panel (AID 1164); settings: higher = more signal; note: test concentration not given here
[14] = compound effects on multiple myeloma cell viability – MM1S, calcein-AM fluorescence, 48 h, basal, profiling panel (AID 1165); settings: higher = more signal;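 note: viability of MM1S multiple myeloma cells under basal unstimulated conditions; test concentration not given here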
[15] = calcein-AM signal in unstimulated myeloma cells – cell-based, calcein-AM fluorescence, 48 h, PK04 Diversity Set, profiling panel (AID 1166); settings: RPMI8226 myeloma viability, higher = more signal;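 note: cells grown under basal conditions without added stimulus; test concentration not given here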
[16] = JC-1 mitochondrial signal, unstimulated HepG2 cells – cell-based, JC-1 fluorescence, 24 h, 100 nL compound, profiling panel (AID 1167); settings: HepG2 mitochondrial potential, higher = more signal; note: test concentration not given here
[17] = JC-1 mitochondrial signal, unstimulated adipocytes – cell-based, JC-1 fluorescence, 3T3-L1 adipocytes, 24 h, 100 nL compound, profiling panel (AID 1168); settings: JC-1 mitochondrial fluorescence, higher = more signal, called active from +8 up or from −8 down; note: test concentration not given here
[18] = JC-1 mitochondrial signal, unstimulated myeloma cells – cell-based, JC-1 fluorescence, RPMI8226, 24 h, 100 nL compound, profiling panel (AID 1169); settings: JC-1 mitochondrial potential fluorescence, higher = more signal; note: test concentration not given here
[19] = JC-1 mitochondrial signal, unstimulated MM1S myeloma – cell-based, JC-1 fluorescence, 24 h, 100 nL compound, profiling panel (AID 1170); settings: MM1S mitochondrial potential, higher = more signal; note: test concentration not given here
[20] = resazurin metabolic signal in A549 cells – cell-based, resazurin fluorescence, 24 h, PK04 Diversity Set, profiling panel (AID 1171); settings: A549 viability, higher = more signal, called active from +8 up or from −8 down; note: test concentration not given here

NADPH oxidase 2 (Homo sapiens), sequence (P04839 whole entry, looked up): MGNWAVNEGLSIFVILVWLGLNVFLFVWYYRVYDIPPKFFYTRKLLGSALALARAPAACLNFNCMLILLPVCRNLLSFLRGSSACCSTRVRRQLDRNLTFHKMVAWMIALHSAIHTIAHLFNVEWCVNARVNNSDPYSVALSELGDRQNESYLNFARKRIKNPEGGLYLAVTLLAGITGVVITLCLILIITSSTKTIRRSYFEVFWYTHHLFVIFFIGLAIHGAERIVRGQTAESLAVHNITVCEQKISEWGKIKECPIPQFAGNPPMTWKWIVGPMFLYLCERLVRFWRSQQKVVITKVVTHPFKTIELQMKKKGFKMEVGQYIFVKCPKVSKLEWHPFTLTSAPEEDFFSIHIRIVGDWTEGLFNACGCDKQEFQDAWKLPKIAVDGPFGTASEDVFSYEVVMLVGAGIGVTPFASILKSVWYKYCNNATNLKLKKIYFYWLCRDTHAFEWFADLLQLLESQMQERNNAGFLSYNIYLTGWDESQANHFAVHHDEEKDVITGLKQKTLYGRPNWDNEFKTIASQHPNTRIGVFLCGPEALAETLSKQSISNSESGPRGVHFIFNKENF
NADPH oxidase 4 (Homo sapiens), sequence (Q9NPH5 whole entry, looked up): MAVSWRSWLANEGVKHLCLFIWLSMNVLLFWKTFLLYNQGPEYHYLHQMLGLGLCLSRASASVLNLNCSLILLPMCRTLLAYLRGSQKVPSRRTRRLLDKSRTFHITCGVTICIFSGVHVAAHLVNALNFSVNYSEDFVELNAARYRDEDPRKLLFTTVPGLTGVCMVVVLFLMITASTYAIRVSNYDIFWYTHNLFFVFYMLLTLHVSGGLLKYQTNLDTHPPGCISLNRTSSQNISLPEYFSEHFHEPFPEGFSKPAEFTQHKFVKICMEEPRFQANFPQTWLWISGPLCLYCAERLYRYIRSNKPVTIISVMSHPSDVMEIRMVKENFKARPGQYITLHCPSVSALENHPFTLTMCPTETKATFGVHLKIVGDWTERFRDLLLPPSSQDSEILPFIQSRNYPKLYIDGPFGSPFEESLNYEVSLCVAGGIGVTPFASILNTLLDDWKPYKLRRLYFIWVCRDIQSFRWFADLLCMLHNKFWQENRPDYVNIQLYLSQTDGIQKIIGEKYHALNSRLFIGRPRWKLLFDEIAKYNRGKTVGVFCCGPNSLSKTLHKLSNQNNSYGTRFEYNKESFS
NADPH oxidase 5 (Homo sapiens), sequence (Q96PH1 whole entry, looked up): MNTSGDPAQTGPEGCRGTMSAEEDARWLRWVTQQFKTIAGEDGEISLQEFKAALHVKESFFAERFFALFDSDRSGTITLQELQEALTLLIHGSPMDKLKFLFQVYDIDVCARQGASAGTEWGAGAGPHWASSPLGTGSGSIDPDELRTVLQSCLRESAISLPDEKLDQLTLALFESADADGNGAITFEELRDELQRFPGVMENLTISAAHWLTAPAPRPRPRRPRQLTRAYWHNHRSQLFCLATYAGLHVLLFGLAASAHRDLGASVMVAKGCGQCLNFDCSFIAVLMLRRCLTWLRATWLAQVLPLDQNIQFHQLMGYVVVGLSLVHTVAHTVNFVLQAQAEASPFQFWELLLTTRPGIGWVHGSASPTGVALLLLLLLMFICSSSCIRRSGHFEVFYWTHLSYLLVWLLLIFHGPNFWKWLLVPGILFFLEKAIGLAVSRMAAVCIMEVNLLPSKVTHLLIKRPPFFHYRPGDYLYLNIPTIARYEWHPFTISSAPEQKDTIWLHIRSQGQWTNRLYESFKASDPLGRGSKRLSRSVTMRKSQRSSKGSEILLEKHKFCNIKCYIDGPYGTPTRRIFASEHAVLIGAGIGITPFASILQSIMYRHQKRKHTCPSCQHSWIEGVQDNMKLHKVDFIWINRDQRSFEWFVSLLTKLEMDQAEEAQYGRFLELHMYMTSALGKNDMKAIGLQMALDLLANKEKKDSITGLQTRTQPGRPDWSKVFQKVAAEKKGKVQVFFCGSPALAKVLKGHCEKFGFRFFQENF

Row | Compound | z-score [1] | composite z-score [2] | z-score [3] | z-score [4] | z-score [5] | z-score [6] | z-score [7] | z-score [8] | z-score [9] | z-score [10] | z-score [11] | z-score [12] | z-score [13] | z-score [14] | z-score [15] | z-score [16] | z-score [17] | z-score [18] | z-score [19] | z-score [20]
1 | C=C(/C(=C/C[C@@H](OC(=O)c1ccncc1)c1ccc(CO)o1)c1cnc2ccccc2c1)C(C)C | 0.767 (inactive) | 0.0248 | 4.66 (inactive) | 0.231 (inactive) | 0.633 (inactive) | -0.0835 (inactive) | -0.191 | 0.588 (inactive) | -0.649 (inactive) | -1.08 | 0.755 | 1.61 | -0.993 | -1.24 | 0.13 | -0.75 | 0.03 (inactive) | 0.0616 | 0.627 | 0.382 (inactive)
2 | CCOC(=O)C1=CC[C@@H](c2ccc(-c3ccc(OCc4ccccc4)cc3)c(OC)c2)N(S(=O)(=O)c2ccc(C)cc2)[C@H]1c1ccccc1 | -0.0232 (inactive) | 0.404 | 2.67 (inactive) | 1.86 (inactive) | 0.487 (inactive) | 1.22 (inactive) | -0.533 | 1.31 (inactive) | 0.643 (inactive) | 0.429 | -0.603 | -0.416 | 0.418 | -1.23 | -0.119 | 4.16 | 0.51 (inactive) | -0.161 | -1.54 | 0.751 (inactive)
3 | CCCC[C@H]1OB(O)C[C@H]2C1=C(COC)C[C@H]1C(=O)N(Cc3ccccc3)C(=O)[C@H]12 | 2.78 (inactive) | -0.0969 | 1.14 (inactive) | -1.1 (inactive) | 0.223 (inactive) | -2 (inactive) | 0.932 | 0.034 (inactive) | 0.811 (inactive) | 1.37 | 0.485 | 0.938 | -0.0393 | 0.405 | -0.537 | 0.987 | 0.835 (inactive) | 0.361 | 1.46 | 0.272 (inactive)
4 | COCCOC(=O)N1C(=O)[C@@]2(c3cc(C#CCNC(N)=O)ccc31)[C@H](c1ccc(OCCO)cc1)N1[C@H](c3ccccc3)[C@H](c3ccccc3)OC(=O)[C@H]1[C@@H]2C(=O)N1CCCCCCC1 | 1.92 (inactive) | 1.16 | 1.96 (inactive) | 0.568 (inactive) | 0.465 (inactive) | -0.737 (inactive) | 1.01 | 2.38 (inactive) | 1.22 (inactive) | 0.765 | 0.118 | 1.97 | -0.164 | -0.115 | 0.269 | -0.411 | -3.07 (inactive) | -0.659 | -1.11 | 0.643 (inactive)
